# Measured values taken from PubChem BioAssay AID1209 (Sanford-Burnham Center for Chemical Genomics, 2008).
# The whole screen tested about 190,000 compounds, of which about 810 (0.43%) were called active. Many of the other results were omitted from the sample, so actives are more common in it than they were. A number with no mark means an inactive call. No stated cut-off is given here; in the data, active means inhibition above about 50%; inactive means the rest.
# Target: Mannose-6-phosphate isomerase (Homo sapiens) (UniProt P34949)
# Experiment: MPI enzyme activity inhibition – biochemical, fluorescence intensity, coupled assay, primary screen (AID 1209);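 further: plate controls were DMSO vehicle for no effect and wells lacking substrate for full effect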
# Conditions: purified PMI enzyme, at 20 µM, active compounds read high
# Sequence of Mannose-6-phosphate isomerase (Homo sapiens) (P34949 whole entry, looked up): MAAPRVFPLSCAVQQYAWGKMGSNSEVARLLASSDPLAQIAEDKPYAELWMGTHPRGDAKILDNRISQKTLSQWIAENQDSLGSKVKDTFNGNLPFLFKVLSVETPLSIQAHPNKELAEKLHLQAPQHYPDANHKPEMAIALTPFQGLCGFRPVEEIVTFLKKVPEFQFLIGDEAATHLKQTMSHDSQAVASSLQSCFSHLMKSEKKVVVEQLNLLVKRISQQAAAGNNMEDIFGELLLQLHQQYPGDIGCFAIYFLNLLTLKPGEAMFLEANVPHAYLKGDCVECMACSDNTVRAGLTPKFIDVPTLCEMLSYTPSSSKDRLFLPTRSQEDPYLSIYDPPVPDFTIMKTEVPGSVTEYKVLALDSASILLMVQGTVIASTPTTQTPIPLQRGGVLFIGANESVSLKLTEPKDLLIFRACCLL
row,SMILES,inhibition
1,Cc1nn(Cc2ccc(F)cc2)c(C)c1NC(=O)c1cc2ncc(Br)cn2n1,6.4%
2,Cc1ccccc1N(CC(=O)Nc1ccccc1C(=O)NCc1ccco1)S(=O)(=O)c1ccccc1,-11.7%
3,Cc1cccnc1Nc1nc(-c2ccc(O)cc2O)cs1,10.6%
4,O=C(COC(=O)c1cc(Cl)cc(Cl)c1)NCCN1C(=O)CSC1=O,55.7% (active)
5,COc1cc(CNc2ccc3[nH]c(=O)[nH]c3c2)cc(Br)c1OCC(=O)NC(C)(C)C,29.5%
6,CC(C)=C1C2CCC1C1C(=O)N(c3nccs3)C(=O)C21 (stereo not drawn),-3.3%
7,Cc1ccc(NCc2ccccc2O)cc1C,19.9%
8,O=C(NNC(=O)c1sccc1-n1cccc1)c1ccc(F)cc1,0.7%
9,CCc1ccc(S(=O)(=O)/N=C2\C=CC(=O)c3ccccc32)cc1,6.9%
10,CCCCCCc1nc2c(=O)[nH]c3ccccc3c2o1,6.6%
11,COc1ccc(Cn2c(C(F)(F)F)ccc(C(N)=O)c2=O)cc1,4.9%
12,NC1=NC(=O)/C(=C\c2ccc(O)c([N+](=O)[O-])c2)S1,-3.7%
13,Cc1sc2ccc3sccc3c2[n+]1C,-21.2%
14,O=C(Nc1nc2ccc(S(=O)(=O)N3CCCC3)cc2s1)C1CCCCC1,7.3%
15,Cc1cc(OCC(O)CN)ccc1Cl (stereo not drawn),-8.6%
16,CCn1c(SCC(=O)N/N=C/c2cc(OC)c(O)c(OC)c2)nc2ccccc21,-0.1%
17,C[C@](N)(Cc1ccc(O)c(O)c1)C(=O)O,57.7% (active)
18,COc1ccc(OC)c(-n2nnnc2SCC(=O)Nc2ccc3c(c2)OCCO3)c1,14.4%
19,CCOC(=O)NC1(NCC(C)C)Oc2ccccc2O1,42.4%
20,O=C(CN1C(=O)c2ccccc2S1(=O)=O)Nc1ccc(S(=O)(=O)N2CCCCCC2)cc1,18.7%
21,CCOc1ccc(CONS(=O)(=O)c2ccc(NC(C)=O)cc2)cc1Cl,16.3%

row,SMILES,inhibition
1,CC(C)(Cc1ccc(O)cc1)NC(=O)CC(=O)N=Nc1c(O)[nH]c2cc(Br)ccc12,51.6% (active)
2,COc1ccccc1/C=N/NC1=NCCCCC1,2.7%
3,CN1C(=O)/C(=C2\SC(=S)N(C(CCC(=O)O)C(=O)O)C2=O)c2ccccc21 (stereo not drawn),22.8%
4,Oc1ccc(-c2nc(-c3ccc(O)c(O)c3)cs2)cc1,54.3% (active)
5,NC(=O)c1nn(CC(=O)Nc2ccc3c(c2)OCO3)cc1[N+](=O)[O-],0%
6,COc1ccc(C(=S)N2CCN(c3cccc(Cl)c3)CC2)c(OC)c1,20.6%
7,O=C(OCc1cnc(Cl)s1)c1cccc(Cl)c1,10.3%
8,O=[N+]([O-])C1=CC=C2C(=NC3(CCCCC3)N2O)C1=NCCc1ccccc1,62.9% (active)
9,CC(C)(C(=O)O)n1cncn1,-17.9%
10,N#CCCn1cc(/C=N/NC(N)=S)c(-c2ccc(-c3ccccc3)cc2)n1,21.7%
11,CCOC(=O)C1(Cc2ccc(OC)cc2)CCN(C(=O)CCc2cccnc2)CC1,7.6%
12,CCOC(=O)c1c(-c2ccc(C)cc2)cn2ccccc12,-10.2%
13,O=S(=O)(NCCN1CCOCC1)c1ccc(Cl)s1,-5.3%
14,Cc1cccc(N2CC(O)(c3cccs3)[N+]3=C2CCCC3)c1 (stereo not drawn),-8.7%
15,Cc1ccc(Cn2c(=O)sc3ccccc3c2=O)cc1,18.9%
16,CCN1c2ccccc2N(C)C1(C)c1ccccc1 (stereo not drawn),61.2% (active)
17,COC(=O)c1sc(=S)n(-c2cc(F)ccc2F)c1N,55.8% (active)
18,NC1=NC2CS(=O)(=O)CC2S1 (stereo not drawn),2.4%
19,COc1cc2c(=O)c(-c3ccc(O)cc3)coc2cc1OC1OC(CO)C(O)C(O)C1O (stereo not drawn),3.2%
20,NC(CO)C(=O)NNCc1ccc(O)c(O)c1O (stereo not drawn),78% (active)
21,Cc1ccc(NS(=O)(=O)c2cc(C(=O)Nc3cccc(N(C)S(C)(=O)=O)c3)ccc2C)c(C)c1,5.7%

row,SMILES,inhibition
1,Cc1ccc(Nc2nnns2)cc1C,47.5%
2,Cc1ccc(-n2c(N)c(C(=O)N3CCCCC3)sc2=S)cc1,22.6%
3,Cc1ccc(NC2=C/C(=N\S(=O)(=O)c3cccs3)c3ccccc3C2=O)c(C)c1,0.2%
4,CCOC(=O)C1CCN(C(=O)COc2ccc(Cl)cc2)CC1,0.2%
5,CN1C(=O)/C(=C/C=C2/CCCN2C)N(C)C1=S,35.8%
6,CCC(C)(C)n1nnnc1C(c1ccc(O)cc1)N1CCc2ccccc2C1 (stereo not drawn),12.2%
7,O=C(/C(=N/N=C/c1ccc(O)c(O)c1O)c1ccccc1)c1ccccc1,55.5% (active)
8,CCC/C(O)=C1\C(=O)CC(c2ccccc2)CC1=NC(C)C(=O)O (stereo not drawn),-5.7%
9,O=C(NCc1ccccc1)C(c1cccs1)N(C(=O)c1csnn1)C1CC1 (stereo not drawn),4.8%
10,COc1cccc(NC(=O)c2ccc(-c3ccccc3[N+](=O)[O-])o2)c1,-13.3%
11,CCOC(=O)Cc1csc(NC(=O)NC2(C(F)(F)F)Oc3ccccc3O2)n1,22.4%
12,C=CCn1c(NC(=O)CC)c(C(=O)OCC)sc1=S,17.3%
13,c1ccc(C2=Nn3c(nnc3-c3n[nH]c4c3CCC4)SC2)cc1,8%
14,CCc1ccc(CN(C)C(=O)c2cc(COc3c(F)cccc3F)on2)cc1,18.2%
15,Cc1cc(C)cc(Nc2cc(=O)n(C3CCCCC3)c(=O)[nH]2)c1,12.2%
16,COc1cc(/C=C/C(=O)OCC(=O)Nc2cc(C(F)(F)F)ccc2N2CCOCC2)ccc1O,13%
17,COC(=O)Cc1c(C)nc2nc(-c3ccco3)[nH]n2c1=O,-34.2%
18,C(=Nc1cccc2c(N=Cc3ccco3)cccc12)c1ccco1,82.9% (active)
19,CCNC(=S)N(Cc1ccco1)Cc1cc2cc3c(cc2[nH]c1=O)OCCO3,17.8%
20,CCN(CC)C(=S)SCC(=O)c1ccccc1,5.8%
21,COc1ccc2nc(NNC(=O)C3COc4ccccc4O3)sc2c1 (stereo not drawn),-43.9%
